Sampled rows, rich in hits. Any-hit rate of the full collection: about 1.6%.
MOR-DOR ag: OPRM1-OPRD1 heterodimerization agonism; P35372+P41143; cells, luminescence; activation, % at 9.3 µM; 340,000 compounds, 0.3% hits; AID 504326; in the data active = activation above about 18%;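 note: 0% = vehicle-treated cells and 100% = reference agonist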
NALP1 yeast inh: NALP1 inhibition. inhibition, % at 10 µM. S. cerevisiae NALP1/ASC/caspase-1 growth, X-gal OD620, 72 h. 280,000 compounds, 0.61% hits; in the data active = inhibition mostly above about 24%, no sharp cut-off; inactive = mostly below about 32%
OPRM1-OPRD1 inv: mu-delta opioid heterodimer inverse agonism. cell-based MOR-DOR heterodimer luminescence. 340,000 compounds, 0.21% hits. inhibition, % at 9.3 µM. P35372+P41143; in the data active = inhibition above about 22%, passing the limit was not always enough;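 note: 0% = cells with DMSO and 100% = wells without cells with DMSO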
PolyA inh: blocks polyadenylation in yeast reporter cells. 300,000 compounds, 0.02% hits. S. cerevisiae SKY197-pL101 polyadenylation reporter, beta-gal luminescence; efflux-impaired pdr1/pdr3 knockout yeast; score 100 = 6 SD above DMSO. activity score, % at 12 µM;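 active = lowest replicate activity score at least 50, where 100 means six control SD above control mean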;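 note: yeast exposed to compound for 9 h at 30 °C; higher score means more reporter readthrough which indicates perturbed polyadenylation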
HTR5A ag ctr: activates human HTR5A in OPRM1-OPRD1 agonist counter-screen; 340,000 compounds, 0.61% hits; activation, % at 9.3 µM; HTR5A agonist assay, luminescence, cell-based; P47898; AID 504692; in the data active = activation mostly above about 9.5%, no sharp cut-off; inactive = mostly below about 7.6%;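 note: 0% = cells with vehicle only and 100% = reference agonist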
HTR5A inv ag: inverse agonist of human HTR5A in OPRM1-OPRD1 counter-screen; P47898; HTR5A cell line, luminescence, inverse agonism; inhibition, % at 9.3 µM; 340,000 compounds, 0.083% hits; AID 504634; in the data active = inhibition mostly above about 23%, no sharp cut-off; inactive = mostly below about 18%;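 note: 0% = cells with DMSO and 100% = no-cell wells with DMSO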
An asterisk follows results filed as active; ? = inconclusive; . = not tested or not shown.

SMILES	MOR-DOR ag	NALP1 yeast inh	OPRM1-OPRD1 inv	PolyA inh	HTR5A ag ctr	HTR5A inv ag
CC1CCCN(CCCNC(=O)c2cc3c(s2)-c2ccccc2OC3)C1 (stereo unspecified)	2	32	-10	5	11*	-43
Cc1cccc(/C=C/C(=O)c2ccc(NC3=NCCCS3)cc2)c1	-1	62*	7	.	-3	8
O=C1[C@H]2[C@@H](c3ccc(Cl)cc3)N3C(=O)N(c4cccc(F)c4)C(=O)[C@@]3(Cc3ccc(Cl)cc3)[C@H]2C(=O)N1C1CCCCC1	-3	15	14	6	1	11
CCCCNS(=O)(=O)c1ccc2nc(-c3cccnc3)cc(C(=O)NCC(OC)OC)c2c1	-2	-1	8	3	-3	9
CCN(CC)CCN(Cc1cc2cc3c(cc2[nH]c1=O)OCCO3)C(=S)NCCCN(C)C	-1	44*	6	10	-6	26
COc1ccc(N2CC(O)(c3ccc(C)cc3)[N+]3=C2CCCC3)cc1 (stereo unspecified)	-3	-6	12	-2	13*	-37
CCCC(=O)NC1=C(C#N)C2(CCCC2)Cc2ccccc21	0	30	1	-16	11*	-26
COc1ccc(C(=O)NCC(=O)OCC(=O)c2ccc3c(c2)OCCO3)cc1	-1	36*	7	-12	1	-2
Cc1ccc(NC(=O)c2ccc(=O)[nH]n2)cc1S(=O)(=O)Nc1ccc(SC(F)F)cc1	-4	.	14	.	2	1
Cc1nc2ccc(NC(=S)N3CCOCC3)cc2nc1C	3	12	-17	-3	0	-1
COc1ccc(OC)c(N=Nc2c(O)c3ccccc3[nH]c2=O)c1	2	.	-11	.	14*	-56
Cc1ccc(CNC(=O)/C=C/c2c(Cl)cccc2Cl)cc1	0	32	-2	6	1	-5
O=[n+]1c2c(n([O-])c3cc(F)c(N4CCCC4)cc31)CCC2	-4	.	15	4	4	-12
N#CCCNS(=O)(=O)c1ccc(C(=O)OCC2CCCCC2)cc1	7	-5	-60	-1	12*	1
CCOc1ccc(C(=O)Nc2cc(-c3nc4ccccc4[nH]3)ccc2Cl)cc1[N+](=O)[O-]	3	56*	-18	-46	5	-25
CN1CCN(CC(=O)n2c3c(c4ccccc42)CCCC3)CC1	3	2	-17	0	7	-17
Cc1cc(Nc2ccccc2)nc(NCc2ccccc2)n1	1	42	-4	7	3	-12
CCn1c(C(=O)O)c(CC(=O)Nc2ccccc2OC)c2ccccc21	-1	-2	3	-2	1	-3
CN1C/C(=C/c2ccncc2)C(=O)/C(=C/c2ccncc2)C1	-2	66*	12	-19	-5	14
O=C(CSc1nc(O)c(Cc2ccccc2)c(=O)n1-c1ccccc1)N1CCOCC1	-1	40*	6	-3	-2	-27
COc1cc(C(=O)Nc2nc(-c3cc(C)ccc3C)c(C)s2)ccc1OCC(=O)Nc1ccc(F)cc1	2	18	-9	0	7	-11
OC(CNCC1CCCO1)Cn1c2ccc(Cl)cc2c2cc(Cl)ccc21 (stereo unspecified)	4	28*	-23	-20	12	-4
Cc1cccn2c(=O)nc(SCC(=O)Nc3ccc4c(c3)OCO4)nc12	-1	.	9	?	-2	5
Cc1ccc(S(=O)(=O)N2[C@@H](c3ccccc3F)C(C(=O)O)=CC[C@H]2c2ccc(C(C)C)cc2)cc1	1	.	-4	.	4	-1
O=C(O)COCC(=O)Nc1ccc(-n2cnnn2)cc1	1	0	-6	3	11*	-27
COC(=O)C1CC23C=CCN4CCC5(c6ccccc6NC15C2C)C43 (stereo unspecified)	0	37*	-2	-9	5	-18
CC(=O)c1c(N2CCCCC2)nc(=S)n(-c2ccccc2)c1C	-2	-12	14	19	-3	6
Cc1csc(Cn2c(CN(C)C)nc3ccccc3c2=O)n1	-1	10	8	-1	-1	5
O=C(CN1CCN(CCC(=O)Nc2ccccc2F)CC1)Nc1ccc(Cl)cc1	-2	10	10	-11	13*	-29
OC1(c2ccc3c(c2)OCO3)CCN(Cc2ccccn2)CC1	-2	30*	9	26	1	-10

Screening results from PubChem BioAssay.
